Among all 310,000 compounds or so, about 14,000 (4.5%) showed an effect of 50% or more. Effects have a minus sign here. The list comes from a sample in which strong results are over-represented; it also holds similar structures and randomly drawn compounds.
Each molecule was assayed against human ether-à-go-go-related gene (hERG) potassium channel (human, UniProt Q12809) (assay: primary screen, population patch clamp on CHO cells stably expressing hERG; higher = less effect of the substance).
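Further: peak tail current of the secondary pulse compared with the same well before compound.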

Chain of human ether-à-go-go-related gene (hERG) potassium channel (Q12809 whole entry, looked up): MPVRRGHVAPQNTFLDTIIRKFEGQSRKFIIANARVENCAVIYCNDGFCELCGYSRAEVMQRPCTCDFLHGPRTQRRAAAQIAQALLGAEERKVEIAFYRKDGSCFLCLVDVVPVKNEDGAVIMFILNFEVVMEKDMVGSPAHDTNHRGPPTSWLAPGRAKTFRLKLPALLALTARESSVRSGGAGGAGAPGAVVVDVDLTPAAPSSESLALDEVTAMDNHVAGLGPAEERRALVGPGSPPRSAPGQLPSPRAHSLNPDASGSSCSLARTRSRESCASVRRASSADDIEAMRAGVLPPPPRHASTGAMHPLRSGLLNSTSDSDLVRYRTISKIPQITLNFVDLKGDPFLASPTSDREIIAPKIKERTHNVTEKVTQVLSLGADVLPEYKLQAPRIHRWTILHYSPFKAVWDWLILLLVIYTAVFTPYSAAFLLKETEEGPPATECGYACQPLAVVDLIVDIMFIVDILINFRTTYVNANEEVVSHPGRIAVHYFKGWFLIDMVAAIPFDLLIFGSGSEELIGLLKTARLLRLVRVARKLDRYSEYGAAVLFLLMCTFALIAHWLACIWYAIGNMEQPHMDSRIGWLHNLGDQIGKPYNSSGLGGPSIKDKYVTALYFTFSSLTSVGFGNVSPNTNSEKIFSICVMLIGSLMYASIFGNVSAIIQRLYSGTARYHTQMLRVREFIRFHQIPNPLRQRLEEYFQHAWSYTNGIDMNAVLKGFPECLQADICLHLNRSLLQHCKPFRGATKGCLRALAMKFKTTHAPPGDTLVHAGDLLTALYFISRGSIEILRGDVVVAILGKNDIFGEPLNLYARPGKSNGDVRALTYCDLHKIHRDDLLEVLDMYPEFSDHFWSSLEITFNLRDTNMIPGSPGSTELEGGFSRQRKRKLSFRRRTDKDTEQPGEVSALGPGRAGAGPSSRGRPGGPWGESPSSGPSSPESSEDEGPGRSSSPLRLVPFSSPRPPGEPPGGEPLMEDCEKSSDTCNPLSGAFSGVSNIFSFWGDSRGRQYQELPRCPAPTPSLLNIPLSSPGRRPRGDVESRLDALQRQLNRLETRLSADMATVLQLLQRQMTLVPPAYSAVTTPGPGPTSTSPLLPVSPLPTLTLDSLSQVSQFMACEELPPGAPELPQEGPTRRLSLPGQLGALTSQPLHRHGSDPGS

Row | Compound | hERG current change (%, negative = inhibition) at 10uM [%]
1 | CC(C)(CN1CCN(Cc2ccccc2)CC1)NS(=O)(=O)c1ccc(Cl)cc1 | -74.7
2 | CCCCn1c(SCc2nc3ccccc3s2)nc2cc(S(N)(=O)=O)ccc21 | -37.5
3 | CCCCn1c(N)c(N(CCOC)C(=O)CSc2ccccc2C)c(=O)[nH]c1=O | -26.6
4 | CCc1ccc(N2CC(O)=C(c3nc4ccccc4c(=O)[nH]3)C2=N)cc1 | 2.98
5 | COc1ccc(C)cc1NCc1cccc(OC)c1OC | 1.13
6 | c1ccc(-c2ncc3ccccn23)cc1 | -3.24
7 | Cc1c(Cl)cccc1NC(=S)N(CCCN1CCOCC1)Cc1ccco1 | -43.9
8 | CC1(C)CC(C(=O)NCCC(c2ccccc2)c2ccco2)CCO1 (stereo not drawn) | -9.31
9 | O=C(COc1ccccc1)NCc1nnc2c3ccccc3c(-c3ccccc3)nn12 | -64.6
10 | CCc1cccc(CC)c1NC(=O)C1SC(=Nc2ccccc2C)C(c2nc3ccccc3s2)=C1N (stereo not drawn) | 29.1
11 | O=C(NCc1cccnc1)/C(=C/c1ccc(Cl)cc1)NC(=O)c1ccccc1 | -68.5
12 | CCOCC(=O)N1CCN(c2cccc(Cl)c2)CC1 | 8.4
13 | COC(=O)Cn1cc(C(=O)C2CC2)c2ccccc21 | 2.2
14 | Cc1nc(NC(=O)C2CCCCC2C(=O)O)sc1C (stereo not drawn) | 12
15 | O=c1c2cc(NC(=S)NC3CCN(Cc4ccccc4)CC3)ccc2nc2n1CCCCC2 | -10.4
16 | COc1cccc(C(=O)NC(=S)Nc2ccc3[nH]c(=O)[nH]c3c2)c1 | -70.3
17 | CCOC(=O)C1(CC2CCCCO2)CCN(C(=O)Nc2ccc(SC)cc2)CC1 (stereo not drawn) | 2.65
18 | CCOC(=O)C1CCN(C(=O)c2cc3c(=O)n4cccc(C)c4nc3s2)CC1 | -15.5
19 | O=C(c1ccco1)N(Cc1ccc(Cl)cc1)Cc1ccco1 | -41.2
20 | O=C(Nc1ccccc1)c1c(O)[nH]c(=O)[nH]c1=O | 8.67
21 | O=C(O)c1ccccc1NS(=O)(=O)c1ccc2c3c(cccc13)C(=O)N2 | 16.1
22 | COc1cc2[nH]c(=O)n(Cc3ccc(C(=O)NC4CCN(Cc5ccccc5)CC4)cc3)c(=O)c2cc1OC | 17.6
23 | Clc1cccc(CN2CCc3c([nH]c4ccccc34)C2)c1Cl | -8.21
24 | CCOC(=O)N1CCC(n2c(SCC(=O)NCc3ccccc3)nc3ccccc3c2=O)CC1 | -46.6
25 | CCOc1cc(/C=C/C(=O)c2ccc(OC)c(CN3CCOCC3)c2)cc(Br)c1O | -32.5
26 | CC(C)c1nc(SCC(=O)N2CCCC2)c2c(=O)n(C)c(=O)n(C)c2n1 | -21.8

Row | Compound | hERG current change (%, negative = inhibition) at 10uM [%]
27 | N#Cc1c(N)n(-c2ccc(O)cc2)c2nc3ccccc3nc12 | 8.96
28 | Cc1ccccc1OCCNc1cc(N2CCCCC2)ccc1[N+](=O)[O-] | -17.2
29 | COc1ccc(-c2cc(C(F)(F)F)c3c(N)c(C(=O)NCCSC)sc3n2)cc1 | -10.7
30 | CN1C[C@@H]2C[C@@H](c3ccc(C#CC(C)(C)O)s3)N3CCC[C@@]23C1=O | 9.88
31 | N#Cc1c(-c2ccccc2)nc(-c2cccnc2)[nH]c1=O | 17.6
32 | Cn1c(=O)[nH]c(=O)c2c1nc(CN1CCN(c3cccc(Cl)c3)CC1)n2CCc1ccccc1 | -21.8
33 | O=S(=O)(Nc1ccc(Cl)nn1)c1ccccc1 | 12.7
34 | Cc1ccccc1NC(=O)c1ccc(Cl)c(NC(=O)c2ccncc2)c1 | -32.1
35 | O=C1C2C3c4ccccc4C(c4ccccc43)[C@@H]2C(=O)N1c1ccccn1 (stereo partly drawn) | 5.6
36 | CC(=O)N1CCC(C(=O)NC2CC(C)(C)Cc3c2cnn3-c2ccc(F)cc2)CC1 (stereo not drawn) | -25.3
37 | Cc1ccc(-c2nc(CSCC(=O)NC3CCN(Cc4ccccc4)CC3)c(C)o2)cc1 | -44
38 | C=CCN1C(=O)NC(c2ccccc2)(C(F)(F)F)S/C1=C(\C#N)c1nnc(N2CCOCC2)n1-c1ccccc1 (stereo not drawn) | -19.4
39 | Cc1ccc2[nH]c(O)c(N=NC(=O)CCc3ccccc3)c2c1Br | 10.5
40 | O=c1[nH]c(O)c(N=Nc2ccc3c(c2)OCCO3)c(=O)[nH]1 | 14.2
41 | O=C(NCCS(=O)(=O)N1CCN(c2ccccc2F)CC1)c1cccc(Br)c1 | 2.34
42 | c1ccc(Cc2nc3ccccc3[nH]2)cc1 | -6.39
43 | COCCNC(=O)CN1CCC(n2c(C)nc3cc(C(F)(F)F)ccc32)CC1 | -25.6
44 | CCn1cc(CN2CCC(C(=O)Nc3ccc(Oc4ccccc4F)cc3)CC2)c(C)n1 | -72.9
45 | Cc1cccn2c(=O)c3cc(C(=O)NCC4CCCO4)c(=N)n(Cc4cccnc4)c3nc12 (stereo not drawn) | -95.1
46 | COCCCn1c(C23CC4CC(CC(C4)C2)C3)n[nH]c1=S | -5.2
47 | CCOc1ccc2ncc(S(=O)(=O)c3ccccc3)c(N3CCN(c4ccccc4)CC3)c2c1 | -2.21
48 | CCCCCn1c(SCC(=O)OC)nc2c1c(=O)[nH]c(=O)n2C | -60.7
49 | Cc1ccc(Nc2nc(N)nc(CN3CCN(C(=O)c4ccco4)CC3)n2)cc1Cl | -74
50 | CCC(Sc1ccc2nnc(-c3cccnc3)n2n1)C(=O)OC (stereo not drawn) | -47
51 | CS(=O)(=O)Nc1ccc(C2=NN(C(=O)c3ccco3)C(c3ccco3)C2)cc1 (stereo not drawn) | -72.3

Source: PMC4336329 (PLoS ONE, 2015)
